Measurements: the supplement of paper PMC10849652
Of roughly 7,900 targets only a part is listed; those with a hit were picked by preference. About 0.6% of all pairs of compound and target were hits.

Key:
Test in all cases: log2 fold change, soluble protein after heating vs DMSO (PISA); higher = thermal stabilisation; K562 cells, 10 uM, 30 min; active = over 0.2 and 3.5 SD of the protein, either way, in both replicates (recomputed)
[1] = compound: COC1=CC=C(C=C1)CN2C=CC3=C2C=C(C=C3)C(=O)NO
In short: (§1)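 K562 cells at 2×10^6 cells/mL were treated for 30 min with 10 μM compound, and aliquots were heated for 3 min over 48°C-58°C before pooling. Extraction used PBS with 0.5% NP-40 at 4°C, and soluble protein was the supernatant after 21,000xg for 90 min, measured by TMTpro 16plex LC-MS/MS with channel sums equalised. Thermal stability values, relative to control samples and from duplicates, are log2 fold changes.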

filanesib = compound: CON(C)C(=O)N1N=C(c2cc(F)ccc2F)S[C@@]1(CCCN)c1ccccc1 [filanesib]
In short: as §1

zotarolimus = compound: CO[C@H]1C[C@@H]2CC[C@@H](C)[C@@](O)(O2)C(=O)C(=O)N2CCCC[C@H]2C(=O)O[C@H]([C@H](C)C[C@@H]2CC[C@H](n3cnnn3)[C@H](OC)C2)CC(=O)[C@H](C)/C=C(\C)[C@@H](O)[C@@H](OC)C(=O)[C@H](C)C[C@H](C)/C=C/C=C/C=C/1C [zotarolimus]
In short: as §1

idasanutlin = compound: COc1cc(C(=O)O)ccc1NC(=O)[C@@H]1N[C@@H](CC(C)(C)C)[C@](C#N)(c2ccc(Cl)cc2F)[C@H]1c1cccc(Cl)c1F [idasanutlin]
In short: as §1

alisertib = compound: COc1cc(Nc2ncc3c(n2)-c2ccc(Cl)cc2C(c2c(F)cccc2OC)=NC3)ccc1C(=O)O [alisertib]
In short: as §1

[2] = compound: COc1cc2nc(-c3cc(F)ccc3O)nc(N[C@@H]3CNC[C@H]3C(C)(C)O)c2cc1OC
In short: as §1

gefitinib = compound: COc1cc2ncnc(Nc3ccc(F)c(Cl)c3)c2cc1OCCCN1CCOCC1 [gefitinib]
In short: as §1

[3] = compound: COc1cccc2cc(-c3nc([C@H]4CC[C@H](C(=O)O)CC4)n4ncnc(N)c34)[nH]c12
In short: as §1

lapatinib = compound: CS(=O)(=O)CCNCc1ccc(-c2ccc3ncnc(Nc4ccc(OCc5cccc(F)c5)c(Cl)c4)c3c2)o1 [lapatinib]
In short: as §1

pictilisib = compound: CS(=O)(=O)N1CCN(Cc2cc3nc(-c4cccc5[nH]ncc45)nc(N4CCOCC4)c3s2)CC1 [pictilisib]
In short: as §1

[4] = compound: CS(=O)(=O)c1ccc(-c2cnc(N)c(C(=O)Nc3ccccc3)n2)cc1
In short: as §1

crizotinib = compound: C[C@@H](Oc1cc(-c2cnn(C3CCNCC3)c2)cnc1N)c1c(Cl)ccc(F)c1Cl [crizotinib]
In short: as §1

[5] = compound: C[C@@H]1COCCN1C2=NC(=NC(=C2)C3(CC3)S(=O)(=O)C)C4=C5C=CNC5=CC=C4
In short: as §1

[6] = compound: C[C@H](C1=CC=C(C=C1)C(=O)NC2=C3C=CNC3=NC=C2)N
In short: as §1

duvelisib = compound: C[C@H](Nc1ncnc2nc[nH]c12)c1cc2cccc(Cl)c2c(=O)n1-c1ccccc1 [duvelisib]
In short: as §1

gandotinib = compound: Cc1cc(Nc2cc(CN3CCOCC3)c3nc(C)c(Cc4ccc(Cl)cc4F)n3n2)n[nH]1 [gandotinib]
In short: as §1

tozasertib = compound: Cc1cc(Nc2cc(N3CCN(C)CC3)nc(Sc3ccc(NC(=O)C4CC4)cc3)n2)n[nH]1 [tozasertib]
In short: as §1

[7] = compound: Cc1cc(SCc2sc(-c3ccc(C(F)(F)F)cc3)nc2C)ccc1OCC(=O)O
In short: as §1

doramapimod = compound: Cc1ccc(-n2nc(C(C)(C)C)cc2NC(=O)Nc2ccc(OCCN3CCOCC3)c3ccccc23)cc1 [doramapimod]
In short: as §1

ispinesib = compound: Cc1ccc(C(=O)N(CCCN)[C@@H](c2nc3cc(Cl)ccc3c(=O)n2Cc2ccccc2)C(C)C)cc1 [ispinesib]
In short: as §1

Measured: log2 fold change

MRPS9 (UniProt P82933)
inactive: [1] 0.009 | filanesib 0.007 | zotarolimus 0.065 | idasanutlin -0.16 | alisertib 0.076 | [2] -0.021 | gefitinib 0.084 | [3] 0.016 | lapatinib 0.096 | pictilisib -0.049 | [4] -0.001 | crizotinib 0.011 | [5] 0.036 | [6] 0.202 | duvelisib -0.023 | gandotinib -0.054 | tozasertib -0.055 | [7] 0.086 | doramapimod 0.031
active: ispinesib -0.344

MLX (UniProt Q9UH92)
inactive: [1] -0.054 | filanesib 0.027 | zotarolimus -0.009 | idasanutlin -0.071 | alisertib -0.014 | [2] 0.025 | gefitinib 0.022 | [3] 0.057 | lapatinib -0.099 | pictilisib 0.05 | [4] -0.038 | crizotinib -0.188 | [5] 0.092 | [6] -0.001 | duvelisib -0.131 | gandotinib -0.239 | tozasertib -0.043 | [7] 0.115 | doramapimod 0.03 | ispinesib -0.186

ORC3 isoform 2 (UniProt Q9UBD5)
Chain of UniProt Q9UBD5 (Q9UBD5 whole entry, looked up): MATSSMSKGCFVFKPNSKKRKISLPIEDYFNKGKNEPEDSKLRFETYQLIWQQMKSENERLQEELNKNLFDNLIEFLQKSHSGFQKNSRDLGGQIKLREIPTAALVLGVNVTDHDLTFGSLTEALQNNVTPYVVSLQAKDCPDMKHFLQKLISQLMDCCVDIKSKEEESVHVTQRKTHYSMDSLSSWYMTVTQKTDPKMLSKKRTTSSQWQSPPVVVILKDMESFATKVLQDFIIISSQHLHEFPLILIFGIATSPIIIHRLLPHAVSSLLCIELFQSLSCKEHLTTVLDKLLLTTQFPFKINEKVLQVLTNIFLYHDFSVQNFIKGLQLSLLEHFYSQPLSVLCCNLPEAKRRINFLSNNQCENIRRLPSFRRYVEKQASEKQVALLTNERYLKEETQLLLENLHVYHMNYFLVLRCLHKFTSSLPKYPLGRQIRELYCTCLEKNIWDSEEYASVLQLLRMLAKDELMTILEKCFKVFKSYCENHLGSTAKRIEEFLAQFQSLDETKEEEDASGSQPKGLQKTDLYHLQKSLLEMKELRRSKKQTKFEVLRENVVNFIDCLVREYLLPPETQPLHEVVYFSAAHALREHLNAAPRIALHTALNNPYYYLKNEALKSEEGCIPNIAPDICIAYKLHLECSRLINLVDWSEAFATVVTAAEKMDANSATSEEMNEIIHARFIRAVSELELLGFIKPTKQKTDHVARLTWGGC
active: crizotinib -0.434
inactive: [1] 0.071 | filanesib 0.043 | zotarolimus 0.064 | idasanutlin 0.265 | alisertib -0.058 | [2] -0.002 | gefitinib 0.006 | [3] -0.068 | lapatinib 0.031 | pictilisib 0.027 | [4] -0.054 | [5] 0.015 | [6] -0.005 | duvelisib -0.03 | gandotinib -0.044 | tozasertib 0.062 | [7] 0.177 | doramapimod 0.016 | ispinesib -0.17

NELFA (UniProt Q9H3P2)
inactive: [1] 0.031 | filanesib 0.035 | zotarolimus -0.084 | idasanutlin -0.117 | alisertib 0.092 | [2] 0.105 | gefitinib 0.36 | [3] 0.017 | lapatinib -0.079 | pictilisib 0.076 | [4] -0.01 | crizotinib 0.082 | [5] 0.198 | [6] -0.011 | duvelisib 0.118 | gandotinib 0.004 | tozasertib 0.142 | [7] 0.234 | doramapimod -0.014 | ispinesib -0.068

MT-ND4 (UniProt P03905)
Chain of UniProt P03905 (P03905 whole entry, looked up): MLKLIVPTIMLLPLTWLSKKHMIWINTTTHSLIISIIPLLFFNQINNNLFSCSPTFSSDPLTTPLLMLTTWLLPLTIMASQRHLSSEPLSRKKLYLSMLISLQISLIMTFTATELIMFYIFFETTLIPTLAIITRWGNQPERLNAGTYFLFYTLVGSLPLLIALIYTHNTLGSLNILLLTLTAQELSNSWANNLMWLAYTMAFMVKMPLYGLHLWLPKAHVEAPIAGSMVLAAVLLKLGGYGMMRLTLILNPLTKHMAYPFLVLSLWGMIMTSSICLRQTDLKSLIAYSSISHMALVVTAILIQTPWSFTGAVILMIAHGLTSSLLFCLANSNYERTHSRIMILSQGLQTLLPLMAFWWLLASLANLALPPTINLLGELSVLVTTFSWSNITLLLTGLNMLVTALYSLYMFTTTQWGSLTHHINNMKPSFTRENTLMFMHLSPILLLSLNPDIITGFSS
inactive: [1] -0.021 | filanesib -0.009 | zotarolimus -0.069 | idasanutlin -0.147 | alisertib -0.02 | [2] -0.088 | gefitinib 0.003 | [3] 0.046 | lapatinib 0.013 | pictilisib -0.214 | [4] -0.107 | crizotinib 0.008 | [5] 0.052 | [6] -0.148 | duvelisib 0.079 | gandotinib -0.104 | tozasertib 0.06 | [7] -0.066 | doramapimod 0 | ispinesib 0.118

NT5DC1 (UniProt Q5TFE4)
inactive: [1] 0.016 | filanesib -0.067 | zotarolimus 0.019 | idasanutlin -0.122 | alisertib -0.015 | [2] 0.04 | gefitinib 0.018 | [3] 0.02 | lapatinib 0.074 | pictilisib 0.097 | [4] 0.045 | crizotinib 0.071 | [5] 0.046 | [6] -0.052 | duvelisib 0.05 | gandotinib 0.019 | tozasertib 0.004 | [7] -0.038 | doramapimod -0.018 | ispinesib 0.037

NUP107 (UniProt P57740)
Chain of UniProt P57740 (P57740 whole entry, looked up): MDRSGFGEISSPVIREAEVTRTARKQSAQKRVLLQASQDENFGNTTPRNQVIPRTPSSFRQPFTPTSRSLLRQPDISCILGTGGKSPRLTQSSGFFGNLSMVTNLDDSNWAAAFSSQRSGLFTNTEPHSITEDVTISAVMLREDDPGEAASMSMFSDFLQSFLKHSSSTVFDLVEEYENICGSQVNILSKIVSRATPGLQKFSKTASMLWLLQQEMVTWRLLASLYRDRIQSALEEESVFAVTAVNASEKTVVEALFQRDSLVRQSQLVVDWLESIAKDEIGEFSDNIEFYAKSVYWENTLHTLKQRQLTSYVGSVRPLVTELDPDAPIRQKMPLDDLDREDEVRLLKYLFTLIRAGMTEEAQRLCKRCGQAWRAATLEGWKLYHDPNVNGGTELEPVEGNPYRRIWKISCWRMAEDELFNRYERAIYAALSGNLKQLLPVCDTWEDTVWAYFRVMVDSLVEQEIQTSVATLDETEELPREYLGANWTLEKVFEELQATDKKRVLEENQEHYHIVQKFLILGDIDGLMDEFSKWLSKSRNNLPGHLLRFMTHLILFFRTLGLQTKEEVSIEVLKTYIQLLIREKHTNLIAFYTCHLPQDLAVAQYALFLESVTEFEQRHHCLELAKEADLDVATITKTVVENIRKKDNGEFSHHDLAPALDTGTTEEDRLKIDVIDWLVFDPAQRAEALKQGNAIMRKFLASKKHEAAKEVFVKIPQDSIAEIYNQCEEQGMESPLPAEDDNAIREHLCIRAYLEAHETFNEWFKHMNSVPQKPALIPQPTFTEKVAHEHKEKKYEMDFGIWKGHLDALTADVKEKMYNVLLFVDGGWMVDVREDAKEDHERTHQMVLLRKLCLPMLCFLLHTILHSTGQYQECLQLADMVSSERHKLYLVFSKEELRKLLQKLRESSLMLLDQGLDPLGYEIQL
inactive: [1] -0.005 | filanesib 0.233 | zotarolimus 0.032 | idasanutlin 0.026 | alisertib 0.007 | [2] -0.116 | gefitinib -0.073 | [3] -0.04 | lapatinib 0.137 | pictilisib -0.13 | [4] 0.101 | crizotinib -0.067 | [5] -0.083 | [6] -0.062 | duvelisib 0.031 | gandotinib -0.229 | tozasertib 0.028 | [7] 0.093 | doramapimod 0.11 | ispinesib -0.018

MRPL47 (UniProt Q9HD33)
inactive: [1] -0.068 | filanesib 0.183 | zotarolimus 0.072 | idasanutlin -0.042 | alisertib -0.087 | [2] -0.033 | gefitinib -0.134 | [3] -0.186 | lapatinib 0.072 | [4] 0.039 | crizotinib 0.019 | [5] -0.087 | [6] 0.261 | duvelisib -0.076 | tozasertib 0.033 | [7] 0.095 | doramapimod 0.11 | ispinesib -0.237
active: pictilisib 0.745 | gandotinib 0.625

MOV10 (UniProt Q9HCE1)
Chain of UniProt Q9HCE1 (Q9HCE1 whole entry, looked up): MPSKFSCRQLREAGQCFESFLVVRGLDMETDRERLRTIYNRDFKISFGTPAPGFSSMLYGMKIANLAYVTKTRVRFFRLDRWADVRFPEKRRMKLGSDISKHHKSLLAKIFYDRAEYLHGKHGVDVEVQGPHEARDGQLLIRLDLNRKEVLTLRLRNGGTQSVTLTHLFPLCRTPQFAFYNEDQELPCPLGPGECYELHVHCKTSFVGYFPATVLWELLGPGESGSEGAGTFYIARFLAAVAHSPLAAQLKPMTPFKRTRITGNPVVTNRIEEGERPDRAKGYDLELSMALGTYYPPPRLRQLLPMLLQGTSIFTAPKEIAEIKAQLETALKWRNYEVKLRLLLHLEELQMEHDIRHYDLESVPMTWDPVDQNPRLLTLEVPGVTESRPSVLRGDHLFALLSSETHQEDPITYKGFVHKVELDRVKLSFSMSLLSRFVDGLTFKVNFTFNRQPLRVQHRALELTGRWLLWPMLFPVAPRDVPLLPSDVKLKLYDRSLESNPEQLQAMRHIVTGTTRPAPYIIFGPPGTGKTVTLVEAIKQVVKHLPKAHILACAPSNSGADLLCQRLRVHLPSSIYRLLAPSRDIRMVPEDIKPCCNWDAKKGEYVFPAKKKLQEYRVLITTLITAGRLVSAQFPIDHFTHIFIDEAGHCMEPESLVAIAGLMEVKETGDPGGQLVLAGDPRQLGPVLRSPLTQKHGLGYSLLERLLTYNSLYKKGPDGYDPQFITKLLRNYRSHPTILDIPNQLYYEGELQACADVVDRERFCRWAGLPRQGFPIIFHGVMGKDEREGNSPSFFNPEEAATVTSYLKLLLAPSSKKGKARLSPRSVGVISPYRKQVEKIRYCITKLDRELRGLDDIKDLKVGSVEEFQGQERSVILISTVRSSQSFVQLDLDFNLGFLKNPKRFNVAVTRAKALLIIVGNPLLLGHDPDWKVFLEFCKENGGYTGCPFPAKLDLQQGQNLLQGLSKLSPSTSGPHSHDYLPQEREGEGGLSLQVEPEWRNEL
inactive: [1] -0.048 | filanesib 0.155 | zotarolimus -0.005 | idasanutlin 0.071 | alisertib -0.073 | [2] -0.021 | gefitinib 0.002 | [3] -0.1 | lapatinib 0.073 | pictilisib -0.048 | [4] -0.086 | crizotinib 0.032 | [5] -0.258 | [6] 0.254 | duvelisib -0.059 | gandotinib 0.239 | tozasertib 0.01 | [7] -0.023 | doramapimod 0.103 | ispinesib -0.093

NOL7 (UniProt Q9UMY1)
Chain of UniProt Q9UMY1 (Q9UMY1 whole entry, looked up): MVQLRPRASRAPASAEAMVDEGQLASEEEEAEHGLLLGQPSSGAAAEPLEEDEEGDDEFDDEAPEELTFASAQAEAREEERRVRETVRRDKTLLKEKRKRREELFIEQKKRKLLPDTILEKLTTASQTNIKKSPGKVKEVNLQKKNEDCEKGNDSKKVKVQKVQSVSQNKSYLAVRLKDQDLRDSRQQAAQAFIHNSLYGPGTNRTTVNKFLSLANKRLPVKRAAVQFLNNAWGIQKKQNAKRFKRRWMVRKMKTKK
inactive: [1] -0.089 | filanesib 0.524 | zotarolimus -0.024 | idasanutlin 0.157 | alisertib -0.119 | [2] -0.086 | gefitinib -0.006 | [3] -0.142 | lapatinib 0.169 | pictilisib -0.095 | [4] -0.054 | crizotinib 0.065 | [5] -0.661 | [6] 0.415 | duvelisib -0.201 | gandotinib 0.124 | tozasertib -0.001 | [7] 0.003 | doramapimod 0.187 | ispinesib -0.052

NUDCD2 (UniProt Q8WVJ2)
Chain of UniProt Q8WVJ2 (Q8WVJ2 whole entry, looked up): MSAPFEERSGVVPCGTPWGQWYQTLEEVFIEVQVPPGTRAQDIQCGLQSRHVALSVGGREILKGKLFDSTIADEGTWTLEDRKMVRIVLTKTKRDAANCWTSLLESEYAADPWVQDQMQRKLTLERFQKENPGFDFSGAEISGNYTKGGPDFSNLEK
inactive: [1] 0.072 | filanesib -0.016 | zotarolimus 0.065 | idasanutlin 0.075 | alisertib -0.011 | [2] 0.117 | gefitinib 0.083 | [3] -0.018 | lapatinib -0.038 | pictilisib 0.014 | [4] 0.049 | crizotinib -0.02 | [5] 0.1 | [6] -0.077 | duvelisib 0.004 | gandotinib -0.042 | tozasertib 0.149 | [7] 0.073 | doramapimod -0.049 | ispinesib -0.12

NDUFB10 (UniProt O96000)
inactive: [1] 0.044 | filanesib -0.025 | zotarolimus 0.006 | idasanutlin -0.035 | alisertib -0.021 | [2] -0.047 | gefitinib 0 | [3] 0.05 | lapatinib -0.035 | pictilisib 0.082 | [4] 0.024 | crizotinib -0.025 | [5] 0.012 | [6] 0.027 | duvelisib 0.023 | gandotinib -0.029 | tozasertib -0.002 | [7] 0.024 | doramapimod 0.003 | ispinesib -0.073

NMRAL1 (UniProt Q9HBL8)
inactive: [1] 0.678 | filanesib -0.084 | zotarolimus 0.135 | idasanutlin -0.268 | alisertib -0.099 | [2] 0.184 | gefitinib 0.257 | [3] 0.003 | lapatinib -0.003 | pictilisib 0.83 | [4] 0.228 | crizotinib 0.469 | [5] 0.054 | [6] 0.04 | duvelisib 0.046 | gandotinib -0.169 | tozasertib -0.056 | [7] -0.009 | doramapimod 0.001 | ispinesib -0.103

MTHFS (UniProt P49914)
Chain of UniProt P49914 (P49914 whole entry, looked up): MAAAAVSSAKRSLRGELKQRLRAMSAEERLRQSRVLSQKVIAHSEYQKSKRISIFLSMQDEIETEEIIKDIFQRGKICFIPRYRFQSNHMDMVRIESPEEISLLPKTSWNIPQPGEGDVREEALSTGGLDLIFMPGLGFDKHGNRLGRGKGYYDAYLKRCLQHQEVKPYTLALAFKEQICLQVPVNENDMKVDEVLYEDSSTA
inactive: [1] 0.032 | filanesib -0.023 | zotarolimus -0.02 | idasanutlin -0.006 | alisertib -0.065 | [2] 0.041 | gefitinib 0.053 | [3] 0.052 | lapatinib 0.028 | pictilisib 0.016 | [4] 0.103 | crizotinib -0.026 | [5] 0.117 | [6] -0.098 | duvelisib -0.023 | gandotinib -0.021 | tozasertib 0 | [7] 0.037 | doramapimod 0.013 | ispinesib 0.046

NCKAP1 isoform 2 (UniProt Q9Y2A7)
Chain of UniProt Q9Y2A7 (Q9Y2A7 whole entry, looked up): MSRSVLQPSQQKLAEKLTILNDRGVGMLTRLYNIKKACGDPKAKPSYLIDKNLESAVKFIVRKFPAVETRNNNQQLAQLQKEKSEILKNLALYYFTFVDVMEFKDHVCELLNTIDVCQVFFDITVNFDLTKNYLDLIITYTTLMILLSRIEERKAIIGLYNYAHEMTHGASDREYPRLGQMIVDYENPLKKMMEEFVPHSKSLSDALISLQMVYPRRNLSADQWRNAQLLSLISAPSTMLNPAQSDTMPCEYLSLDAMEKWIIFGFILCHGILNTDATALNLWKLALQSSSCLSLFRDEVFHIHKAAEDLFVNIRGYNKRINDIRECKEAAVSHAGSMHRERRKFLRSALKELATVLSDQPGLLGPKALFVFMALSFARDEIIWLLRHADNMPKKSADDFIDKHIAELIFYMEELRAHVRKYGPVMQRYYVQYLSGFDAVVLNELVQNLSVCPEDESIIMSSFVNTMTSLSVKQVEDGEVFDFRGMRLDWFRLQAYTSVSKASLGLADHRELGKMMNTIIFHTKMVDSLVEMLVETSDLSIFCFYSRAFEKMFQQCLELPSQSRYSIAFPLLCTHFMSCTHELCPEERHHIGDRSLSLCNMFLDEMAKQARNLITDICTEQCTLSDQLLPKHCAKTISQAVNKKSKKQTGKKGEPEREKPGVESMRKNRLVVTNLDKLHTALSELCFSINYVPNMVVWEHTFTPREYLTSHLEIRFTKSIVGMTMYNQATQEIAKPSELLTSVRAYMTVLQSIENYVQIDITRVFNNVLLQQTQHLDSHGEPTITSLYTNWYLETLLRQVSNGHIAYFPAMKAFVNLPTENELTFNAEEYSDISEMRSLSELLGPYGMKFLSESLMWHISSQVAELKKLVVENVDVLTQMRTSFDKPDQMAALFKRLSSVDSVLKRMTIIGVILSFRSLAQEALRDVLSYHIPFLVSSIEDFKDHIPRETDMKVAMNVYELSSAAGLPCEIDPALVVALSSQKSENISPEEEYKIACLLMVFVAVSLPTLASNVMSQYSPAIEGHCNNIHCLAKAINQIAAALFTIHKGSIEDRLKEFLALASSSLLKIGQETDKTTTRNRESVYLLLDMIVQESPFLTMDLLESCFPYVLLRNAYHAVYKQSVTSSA
inactive: [1] 0.019 | filanesib -0.042 | zotarolimus 0.025 | idasanutlin -0.035 | alisertib 0.067 | [2] 0.008 | gefitinib -0.009 | [3] -0.038 | lapatinib 0.016 | pictilisib -0.049 | [4] -0.021 | crizotinib -0.071 | [5] 0 | [6] -0.08 | duvelisib -0.006 | gandotinib -0.093 | tozasertib -0.017 | [7] 0.031 | doramapimod -0.027 | ispinesib 0.034

NMD3 (UniProt Q96D46)
inactive: [1] 0.004 | filanesib -0.221 | zotarolimus 0.008 | idasanutlin -0.095 | alisertib -0.034 | [2] 0.108 | gefitinib 0.007 | [3] 0.016 | lapatinib 0 | pictilisib 0.089 | [4] 0.094 | crizotinib 0.003 | [5] 0.122 | [6] -0.179 | duvelisib 0.064 | gandotinib 0.007 | tozasertib -0.007 | [7] 0.03 | doramapimod -0.013 | ispinesib 0.139
